Test results published in PubChem BioAssay (NCATS).
Records with an inconclusive call do not appear. Calls of active or inactive are those of the source. Calls come from the whole dose curve; as a rule, active = well fitted curve in the direction sought with a large enough effect; inconclusive = small, poorly fitted or top-dose-only effect, or another doubt; inactive = no such curve, though single readings can be large; an effect the other way counts as inactive or inconclusive.

Experiments:
[1] = qHTS of pediatric cancer cell lines to identify multiple opportunities for drug repurposing: Primary screen for Rh18 cells (AID 1347102); note: nearly all actives have a fitted effect of over 65% in size
Procedure, shortened: (§1)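 Cells (500-1,000/well) in growth media were settled 5 h at 37 degrees C, then given compounds for 48 h. Viability was read as CellTiter-Glo luminescence. Primary runs used MIPE at 11 points (0.78 nM-46 µM) and NPC at 8 points (0.59 nM-46 µM); follow-ups used 11 points.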

[2] = qHTS of pediatric cancer cell lines to identify multiple opportunities for drug repurposing: Primary screen for OHS-50 cells (AID 1347103); note: nearly all actives have a fitted effect of over 40% in size
Procedure, shortened: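 Cells (500-1,000/well) rested 5 h, then received compounds for 48 h; metabolically active cells were measured by CellTiter-Glo luminescence. Final concentrations spanned up to 46 µM (MIPE, 11-point) or 0.59 nM-46 µM (NPC, 8-point) in primary screens, 11-point in follow-ups.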

[3] = qHTS of pediatric cancer cell lines to identify multiple opportunities for drug repurposing: Primary screen for RD cells (AID 1347104); note: nearly all actives have a fitted effect of over 55% in size
Procedure, shortened: (§2)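 Luminescence from CellTiter-Glo served as readout of metabolically active cells after 48 h compound exposure. Titrations: MIPE 11-point, from 0.78 nM; NPC 8-point, from 0.59 nM (final). Concentration-response curves came straight from the primary screen.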

[4] = qHTS of pediatric cancer cell lines to identify multiple opportunities for drug repurposing: Primary screen for control Hh wild type fibroblast cells (AID 1347106);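 note: series mostly up to about 46 µM; a drop in luminescence marks cytotoxicity and a rise apparent proliferation; nearly all actives have a fitted effect of over 55% in size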
Procedure, shortened: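 Viability after 48 h compound treatment at 37C, 500-1,000 cells/well, read as ATP luminescence with CellTiter-Glo. Primary screens used 11-point (MIPE, 0.78 nM-46 µM) or 8-point (NPC, 0.59 nM-46 µM) final concentrations; follow-up screens used 11-point dilutions.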

[5] = qHTS of pediatric cancer cell lines to identify multiple opportunities for drug repurposing: Primary screen for Rh30 cells (AID 1347107); note: series mostly up to about 46 µM; nearly all actives have a fitted effect of over 75% in size
Procedure, shortened: as §1

[6] = qHTS of pediatric cancer cell lines to identify multiple opportunities for drug repurposing: Primary screen for Rh41 cells (AID 1347108);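 note: series mostly up to about 46 µM; luminescence drop marks cytotoxic hits; nearly all actives have a fitted effect of over 70% in size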
Procedure, shortened: as §2

[7] = qHTS of pediatric cancer cell lines to identify multiple opportunities for drug repurposing: Primary screen for MG 63 (6-TG R) cells (AID 1347105); note: nearly all actives have a fitted effect of over 50% in size
Procedure, shortened: as §2

Measured: outcome

CC(=O)SC[C@@H](Cc1ccccc1)C(=O)NCC(=O)OCc1ccccc1
not listed: [7]
inactive: all other assays above

CCCNC(C)C(=O)Nc1c(C)csc1C(=O)OC (stereo not drawn)
not listed: [7]
inactive: all other assays above

C[N+]1(C)CCCC(OC(=O)C(O)(c2ccccc2)c2ccccc2)C1 (stereo not drawn)
inactive: [1] | [2] | [3] | [6]

COCC(=O)Nc1c(I)c(C(=O)NCC(O)CO)c(I)c(C(=O)N(C)CC(O)CO)c1I (stereo not drawn)
not listed: [7]
inactive: all other assays above

CCN[C@H]1CN(CCCOC)S(=O)(=O)c2sc(S(N)(=O)=O)cc21
not listed: [2] | [6]
inactive: all other assays above

O=C(CN1CCNCC1)NC1CCCCC1
not listed: [4] | [7]
inactive: all other assays above

CC(O)CCCCn1c(=O)c2c(ncn2C)n(C)c1=O (stereo not drawn)
not listed: [7]
inactive: all other assays above

Cc1cccc(C(=O)O)c1O
not listed: [2]
inactive: all other assays above

CCCCCCCCCCC(CO)CCCCCCCC (stereo not drawn)
not listed: [4] | [7]
inactive: all other assays above

O=C(NCC(O)CO)c1c(I)c(C(=O)NCC(O)CO)c(I)c(N(CCO)C(=O)CO)c1I (stereo not drawn)
not listed: [7]
inactive: all other assays above

C[C@]1(Cn2ccnn2)[C@H](C(=O)O)N2C(=O)C[C@H]2S1(=O)=O
not listed: [5] | [7]
inactive: all other assays above

C[n+]1ccccc1/C=N/O
not listed: [7]
inactive: all other assays above

CC(=O)OC[C@H]1O[C@@](COC(C)=O)(O[C@H]2O[C@H](COC(C)=O)[C@@H](OC(C)=O)[C@H](OC(C)=O)[C@H]2OC(C)=O)[C@@H](OC(C)=O)[C@@H]1OC(C)=O
not listed: [2] | [6]
inactive: all other assays above

CC1(C)[C@@H](OC(=O)CCC(=O)O)CC[C@]2(C)[C@H]3C(=O)C=C4[C@@H]5C[C@@](C)(C(=O)O)CC[C@]5(C)CC[C@@]4(C)[C@]3(C)CC[C@@H]12
inactive: [1] | [3] | [7] | [4]

COc1ccccc1OC(=O)Oc1ccccc1OC
not listed: [2] | [6]
inactive: all other assays above

COc1cc(O)cc(O)c1
not listed: [2]
inactive: all other assays above

C[C@H]1COc2c(C3(N)CC3)c(F)cc3c(=O)c(C(=O)O)cn1c23
not listed: [2]
inactive: all other assays above

O=C1CC[C@@H](C(=O)O)N1
not listed: [2] | [5]
inactive: all other assays above

O[C@@H]1CO[C@H]2[C@@H]1OC[C@@H]2O
not listed: [2] | [4]
inactive: all other assays above

CCCCOC(=O)c1ccc(N)cc1
inactive: [1] | [7] | [5] | [6]

CCCCCCCCCCCCCCCCC(C(=O)O)C(O)(CC(=O)O)C(=O)O (stereo not drawn)
inactive: [1] | [3] | [5] | [6]

CC(=O)NCc1c(I)c(NC(C)=O)c(I)c(C(=O)O)c1I
not listed: [2] | [4]
inactive: all other assays above

Cc1ccc2c(c1)c1c3n2CCNC3CCC1 (stereo not drawn)
not listed: [2]
inactive: all other assays above

CC(C)(C)NCC(O)COc1cccc2c1CCC(=O)N2 (stereo not drawn)
not listed: [2] | [5]
inactive: all other assays above

CN[C@@H]1[C@H](O)[C@H](NC)[C@H]2O[C@@]3(O)C(=O)C[C@@H](C)O[C@H]3O[C@@H]2[C@H]1O
not listed: [2] | [7]
inactive: all other assays above

Nc1c2c(nc3c1CCC3)CCCC2
not listed: [2] | [4]
inactive: all other assays above

Cc1cc(NC(=O)C2=C(O)c3ccccc3S(=O)(=O)N2C)no1
not listed: [2] | [4]
inactive: all other assays above

CC(C)CCCC(C)CCCC(C)CCCCC(C)CCCC(C)CCCC(C)C (stereo not drawn)
not listed: [2]
inactive: all other assays above

NC(=O)CC[C@@H](N)C(=O)O
not listed: [2]
inactive: all other assays above

O=C(O)Cn1c(C(=O)Nc2nc(-c3ccccc3Cl)cs2)cc2ccccc21
not listed: [2] | [7]
inactive: all other assays above

NS(=O)(=O)c1ccc(NC(=O)CCC(=O)O)cc1
not listed: [2]
inactive: all other assays above

Cc1ccsc1/C=C/C1=NCCCN1C
not listed: [2] | [7]
inactive: all other assays above

Nc1ccc(C(=O)Oc2ccccc2)c(O)c1
not listed: [2]
inactive: all other assays above

CCOc1ccccc1O[C@H](c1ccccc1)[C@H]1CNCCO1
not listed: [2]
inactive: all other assays above

CC(=O)Nc1ccc(C(=O)O)cc1
not listed: [2] | [4]
inactive: all other assays above

Cc1ccccc1N=Nc1ccc(N=Nc2c(O)ccc3ccccc23)c(C)c1
not listed: [2]
inactive: all other assays above

CC(CN(C)C)C(C)(O)Cc1ccc(Cl)cc1 (stereo not drawn)
not listed: [2]
inactive: all other assays above

OC(CCN1CCCC1)(c1ccccc1)C1CCCCC1 (stereo not drawn)
not listed: [2] | [3]
inactive: all other assays above

Cc1cccc(Nc2ccccc2C(=O)O)c1C
not listed: [2]
inactive: all other assays above

O=C(O)Cc1cn(-c2ccccc2)nc1-c1ccc(Cl)cc1
not listed: [2]
inactive: all other assays above

CCOC(=O)[C@H](CCc1ccccc1)N[C@@H](C)C(=O)N1CCC[C@H]1C(=O)O
not listed: [2]
inactive: all other assays above

COC(=O)N/N=C/c1c[n+]([O-])c2ccccc2[n+]1[O-]
not listed: [2]
inactive: all other assays above

O=C(NCCCN1CCOCC1)c1ccc(Cl)cc1
not listed: [2]
inactive: all other assays above

Cc1onc(-c2ccccc2)c1-c1ccc(S(N)(=O)=O)cc1
not listed: [2] | [5]
inactive: all other assays above

O=C1c2cccc(O)c2C(=O)c2c(O)cccc21
inactive: [1] | [3] | [7] | [6]

OCCN1C[C@H](O)[C@@H](O)[C@H](O)[C@H]1CO
not listed: [2]
inactive: all other assays above

CC(=O)Oc1cccc(O)c1
not listed: [2]
inactive: all other assays above

CC(=O)Nc1ccccc1
not listed: [2] | [5]
inactive: all other assays above

C[C@@H]1CCC[C@H](C)N1
not listed: [2]
inactive: all other assays above

CC1CC(OC(=O)c2ccccc2O)CC(C)(C)C1 (stereo not drawn)
not listed: [2]
inactive: all other assays above

COc1ccc2cc(CCC(C)=O)ccc2c1
not listed: [2] | [4]
inactive: all other assays above

CCCCCC(N)=O
not listed: [2]
inactive: all other assays above

O=c1[nH]c(=O)c2ccccc2o1
not listed: [2]
inactive: all other assays above

COC(=O)c1cccnc1
not listed: [2]
inactive: all other assays above

CN(C/C=C/C#CC(C)(C)C)Cc1cccc2ccccc12
inactive: [1] | [3] | [5] | [6]
